# Reference: PubChem BioAssay (EPA / NIEHS)
# Active and inactive are the calls of the source. Rule for the calls: active = hit-call score of the fitted dose curve at least 0.9, where 1 is the maximum; inactive = score below 0.9.
# Read-out: Pro-epidermal growth factor (Homo sapiens) (UniProt P01133)
# Test: LTEA_HepaRG_EGF: Life Technologies and Expression Analysis (LTEA) Assay for Epidermal growth factor (EGF) using HepaRG (AID 2283489)
# Conditions: mRNA level, 48 h; actives raise or lower the signal
# Procedure: LTEA_HepaRG is a cell based, multiplexed-readout assay that uses HepaRG, a human liver cell line, with measurements taken at 48 hours after chemical dosing on a 96-well plate.LTEA_HepaRG_EGF is one of 102 assay component(s) measured in the LTEA HepaRG cell culture assay. It is a marker of Cell proliferation, survival, death.Data from the assay component LTEA_HepaRG_EGF was analyzed into 1 endpoint. This assay endpoint, LTEA_HepaRG_EGF, was analyzed with bidirectional fitting relative to DMSO as the negative control and baseline of activity. Using a type of inducible reporter, measures of mRNA induction for gain or loss-of-signal activity can be used to understand regulation of transcription factor activity. To generalize the intended target to other relatable targets, this assay endpoint is annotated to the growth factor intended target family, where the subfamily is EGF-like domain.
# A total of 1060 chemcials from the ToxCast library were tested in eight-point concentration-response experiments. Cell culture and cytotoxicity assays were conducted at Thermo Fisher Scientific's Custom Services facility (Madison, WI). A single lot of human HepaRG cells (Thermo Fisher Scientific, Frederick, MD) was used for the cell culture experiments. 96-well format collagen type I coated plates of human HepaRG cells were prepared using established methods. Briefly, cryopreserved HepaRG cells were thawed, plated at a density of approximately 100,000 cells/well in HepaRG Thaw, Plate, and General Purpose media (HPRG770, Thermo Fisher Scientific), and incubated for 48 hours. 0.5% DMSO was selected as vehicle control to balance the requisite need of DMSO in HepaRG cultures to maintain differentiation (for example, baseline metabolism, proportions of hepatocytes vs. cholangiocytes), while enabling further hepatic receptor pathway activation (for example, PXR and CAR) in response to chemical exposure. 48 hours after plating, the culture medium was replaced with HepaRG Serum-Free Incudtion Media. Cells were exposed to each test chemical in duplicate and maintained in CO2 incubators for another 48 hours. Chemical plates were thawed to room temperature and 200x concentrations of treatment groups were prepared. 8-point conentration-reponse curves were made with the highest exposure at 100 uM, followed by half-log dilutions, all in 0.5% DMSO. Each test plate contained variouse controls, induction positive controls (1mM phenobarbital), cytotoxicity positive controls ([…] aflatoxin B1), vehicle controls (0.5% DMSO), and total lysis controls (0.5% DMSO). Cell morphology images were taken using an Essen IncuCyte FLR automated microscope, with six 96-well plates imaged in about 24 minutes. Images were captured and exported and JPEG files. Spent culture media was transfered to black-well plates for the LDH assay, and remaining media was sorted at -80 C for later use. Cells were treated with RLT buffer and frozen until shipped for gene expression analysis. Total RNA was isolated from the cell suspension in 75 uL of Buffer RLT (Qiagen, Germantown, MD 20874) by Quintiles/Expression Analysis (Durham, NC) using a custom isolation procedure. Total RNA from each plate well was transferred to a preamplification plate. Fluidigm's 96.96 Dynamic ArrayTM (Fluidigm, Amsterdam, the Netherlands) technology was used for gene expression analyses by quantitative reverse transcription polymerase chain reaction (qRT-PCR, performed by Quintiles/Expression Analysis, Durham, NC)89. Standard TaqManTM Assays (Applied Biosystems/ThermoFisher Scientific, Foster City, CA) were used to assess the expression of 93 genes selected based on their selectivity and sensitivity to important hepatic receptors known to be modulated by environmental chemicals; importance in human hepatocyte functionality; and hepatotoxicity. […]
row,Structure (SMILES),outcome
1,N#Cc1cccnc1,inactive
2,COc1ccccc1N,inactive
3,CCCCCCCCCCCCc1cccc(S(=O)(=O)O)c1,inactive
4,Oc1c(Cl)cc(Cl)cc1Cl,inactive
5,Clc1cccc(Cl)c1,inactive
6,O=C(N[C@H]1CN2CCC1CC2)c1ccc2c(c1)OCCO2,inactive
7,CC(C)(C)c1ccccc1O,inactive
8,Clc1cccc(Cl)c1Cl,inactive
9,CC(C)O.CC(C)O.OCCN(CCO)CCO.OCCN(CCO)CCO.[Ti],inactive
10,Oc1cc(Cl)c(Cl)cc1Cl,inactive
11,Cc1cc(C)cc(C)c1,inactive
12,OCCN(CCO)CCO,inactive
13,O=C(O)C1(c2ccc3c(c2)OC[C@H](Cc2ccc(-c4ccccc4)cc2)[C@H]3O)CCCC1,inactive
